Laboratory results taken from PubChem BioAssay AID1159580 (chemical genetic matrix, 2015).
Among all 5,500 compounds or so, about 2,000 (36%) were called active. Inconclusive results (about 18%) are left out. Cut-off read from the data, not from the text of the source: active = normalized growth mostly below about 0.91 (no sharp cut-off); inconclusive = no clear call, values can overlap the other calls; inactive = mostly above about 0.92. The list shows a part of the results.

Test: chemical genetic growth profiling, strain panel (AID 1159580);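 note: tested at 20 µM; growth read once vehicle control cultures reached saturation at 30 °C; 1 = growth at the plate median or of vehicle wells; lower values mean less growth of the strain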
Conditions: S. cerevisiae deletion strains, growth OD
[1] = locus YHR030C, strain SLT2, stronger effect = lower value

Measured: normalized growth

C[C@H]1O[C@H](O[C@H]2[C@H](O)[C@@H](O)[C@@H](O[C@H]3[C@H](O)[C@@H](O)C(O)O[C@@H]3CO)O[C@@H]2CO)[C@H](O)[C@@H](O)[C@@H]1N[C@H]1C=C(CO)[C@@H](O)[C@H](O)[C@H]1O (stereo not given in full)
inactive: locus YAL021C, strain ccr4, stronger effect = lower value 0.999 | locus YAL026C, strain drs2, stronger effect = lower value 1.03 | locus YAL030W, strain snc1, stronger effect = lower value 0.993 | locus YBL061C, strain skt5, stronger effect = lower value 0.984 | locus YBR009C, strain hhf1, stronger effect = lower value 1.01 | locus YBR023C, strain chs3, stronger effect = lower value 1.01 | locus YBR171W, strain sec66, stronger effect = lower value 0.979 | locus YBR231C, strain swc5, stronger effect = lower value 0.982 | locus YBR279W, strain paf1, stronger effect = lower value 1.01 | locus YCL011C, strain gbp2, stronger effect = lower value 1.03 | locus YCL016C, strain dcc1, stronger effect = lower value 1.02 | locus YCL069W, strain vba3, stronger effect = lower value 1 | locus YCR088W, strain abp1, stronger effect = lower value 0.991 | locus YDL005C, strain med2, stronger effect = lower value 1 | locus YDL040C, strain nat1, stronger effect = lower value 0.99 | locus YDR001C, strain nth1, stronger effect = lower value 0.995 | locus YDR069C, strain doa4, stronger effect = lower value 0.985 | locus YDR137W, strain rgp1, stronger effect = lower value 0.998 | locus YDR159W, strain sac3, stronger effect = lower value 0.981 | locus YDR195W, strain ref2 0.936 | locus YDR297W, strain sur2, stronger effect = lower value 0.988 | locus YDR334W, strain swr1, stronger effect = lower value 0.983 | locus YDR335W, strain msn5, stronger effect = lower value 0.974 | locus YDR392W, strain spt3, stronger effect = lower value 1.04 | locus YEL003W, strain gim4, stronger effect = lower value 0.974 | locus YEL037C, strain rad23, stronger effect = lower value 0.988 | locus YEL061C, strain CIN8 (second series), stronger effect = lower value 0.994 | locus YER015W, strain faa2, stronger effect = lower value 1.01 | locus YER016W, strain bim1, stronger effect = lower value 1 | locus YER111C, strain swi4, stronger effect = lower value 0.984 | locus YER155C, strain BEM2 (second series), stronger effect = lower value 0.977 | locus YFR010W, strain ubp6, stronger effect = lower value 0.978 | locus YGL167C, strain pmr1, stronger effect = lower value 0.974 | locus YGL173C, strain kem1, stronger effect = lower value 0.955 | locus YGL227W, strain vid30, stronger effect = lower value 0.987 | locus YGL240W, strain doc1, stronger effect = lower value 0.964 | locus YGL253W, strain hxk2, stronger effect = lower value 0.999 | locus YHR013C, strain ard1, stronger effect = lower value 0.992 | locus YHR027C, strain rpn1, stronger effect = lower value 1.01 | [1] 0.955 | locus YHR079C, strain IRE1, stronger effect = lower value 0.959 | locus YHR142W, strain chs7, stronger effect = lower value 0.989 | locus YJL092W, strain hpr5, stronger effect = lower value 0.977 | locus YJL095W, strain BCK1 (second series), stronger effect = lower value 0.993 | locus YJL095W, strain BCK1, stronger effect = lower value 0.957 | locus YJL115W, strain asf1, stronger effect = lower value 0.974 | locus YJL129C, strain trk1, stronger effect = lower value 0.969 | locus YJL154C, strain vps35, stronger effect = lower value 0.964 | locus YJL164C, strain tpk1, stronger effect = lower value 1.01 | locus YJL166W, strain qcr8, stronger effect = lower value 0.971 | locus YJL187C, strain SWE1, stronger effect = lower value 0.999 | locus YJR066W, strain TOR1, stronger effect = lower value 0.916 | locus YKL160W, strain elf1, stronger effect = lower value 0.968 | locus YKR026C, strain gcn3, stronger effect = lower value 0.995 | locus YKR091W, strain srl3, stronger effect = lower value 0.988 | locus YLL001W, strain dnm1, stronger effect = lower value 0.945 | locus YLL026W, stronger effect = lower value 1.01 | locus YLL041C, strain sdh2, stronger effect = lower value 0.988 | locus YLR027C, strain aat2, stronger effect = lower value 0.993 | locus YLR113W, strain HOG1, stronger effect = lower value 0.933 | locus YLR221C, strain rsa3, stronger effect = lower value 1.03 | locus YLR258W, strain gsy2, stronger effect = lower value 1.01 | locus YLR262C, strain YPT6 (second series), stronger effect = lower value 0.959 | locus YLR320W, strain mms22, stronger effect = lower value 1.01 | locus YLR342W, strain FKS1, stronger effect = lower value 0.973 | locus YLR357W, strain rsc2, stronger effect = lower value 0.985 | locus YLR370C, strain arc18, stronger effect = lower value 0.993 | locus YLR384C, strain iki3, stronger effect = lower value 0.977 | locus YML120C, strain ndi1, stronger effect = lower value 0.98 | locus YMR058W, strain fet3, stronger effect = lower value 0.996 | locus YMR125W, strain sto1, stronger effect = lower value 0.996 | locus YMR129W, stronger effect = lower value 0.989 | locus YMR205C, strain PFK2, stronger effect = lower value 0.983 | locus YMR231W, strain pep5, stronger effect = lower value 0.991 | locus YNL071W, strain lat1, stronger effect = lower value 1.01 | locus YNL183C, strain NPR1, stronger effect = lower value 0.923 | locus YNL209W, strain ssb2, stronger effect = lower value 1.01 | locus YNL248C, strain rpa49, stronger effect = lower value 1.01 | locus YNL322C, strain KRE1 (second series), stronger effect = lower value 0.988 | locus YNR049C, strain mso1, stronger effect = lower value 0.987 | locus YOR001W, strain rrp6, stronger effect = lower value 0.96 | locus YOR070C, strain gyp1, stronger effect = lower value 1.01 | locus YOR080W, strain dia2, stronger effect = lower value 0.98 | locus YOR083W, strain WHI5, stronger effect = lower value 0.987 | locus YOR106W, strain vam3, stronger effect = lower value 0.979 | locus YOR231W, strain MKK1, stronger effect = lower value 0.953 | locus YOR265W, strain rbl2, stronger effect = lower value 0.992 | locus YOR270C, strain vph1, stronger effect = lower value 1 | locus YOR290C, strain snf2, stronger effect = lower value 1.01 | locus YPL051W, strain arl3, stronger effect = lower value 1 | locus YPL078C, strain atp4, stronger effect = lower value 0.948 | locus YPL106C, strain sse1, stronger effect = lower value 1.02 | locus YPL240C, strain hsp82, stronger effect = lower value 0.988 | locus YPL256C, strain CLN2, stronger effect = lower value 0.967

O=[N+]([O-])c1ccc(Oc2c(Cl)cccc2Cl)c(Cl)c1Oc1c(Cl)cccc1Cl
inactive: locus YAL013W, strain DEP1, stronger effect = lower value 0.98 | locus YBR229C, strain ROT2, stronger effect = lower value 0.981 | locus YDL101C, strain DUN1, stronger effect = lower value 0.95 | locus YDL134C, strain PPH21, stronger effect = lower value 0.993 | locus YDR150W, strain NUM1, stronger effect = lower value 0.992 | locus YEL061C, strain CIN8, stronger effect = lower value 0.998 | locus YGR078C, strain PAC10, stronger effect = lower value 0.984 | [1] 0.956 | locus YHR087W, strain rtc3, stronger effect = lower value 1.04 | locus YJR043C, strain POL32, stronger effect = lower value 0.961 | locus YJR075W, strain HOC1, stronger effect = lower value 1.04 | locus YLR039C, strain RIC1, stronger effect = lower value 0.902 | locus YLR058C, strain SHM2 (second series), stronger effect = lower value 0.991 | locus YLR085C, strain ARP6, stronger effect = lower value 0.976 | locus YLR262C, strain YPT6, stronger effect = lower value 0.949 | locus YML094W, strain GIM5, stronger effect = lower value 1.01 | locus YMR219W, strain ESC1, stronger effect = lower value 1 | locus YMR263W, strain SAP30, stronger effect = lower value 1.01 | locus YMR307W, strain GAS1, stronger effect = lower value 1.02 | locus YNL153C, strain GIM3, stronger effect = lower value 0.986 | locus YNL298W, strain CLA4 (second series), stronger effect = lower value 0.953 | locus YNL322C, strain KRE1, stronger effect = lower value 0.987 | locus YNR030W, strain Alg12, stronger effect = lower value 0.969 | locus YPL055C, strain LGE1, stronger effect = lower value 1 | locus YPL241C, strain CIN2, stronger effect = lower value 0.961 | locus YPR135W, strain CTF4, stronger effect = lower value 0.901
